# A number with no mark means an inactive call.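 How the source made its calls: active = MAPPIT score above the 99th percentile of random reference set scores in the same batch; inactive = at or below it.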
# B1: mael (protein)
# chain: MAPKKHSGFMMFVNEWRNRNAEGRRMTLAQAVSHCGTIWEKMNTQQRGPYNSGGKDANVAQRAKRESSNGHGQVDKAQREATESLMDMKRTIERLVLNAKMSHDLENAKFVFVAFNYFTKALTTDVYVPAEFAACEYSLKEGIRSIYSTMIDPGQIIFGQGSDALLHSSTTHDLPLPPNALGEKNMTKLYRNIVDYLSKCQGKGKTLVVFTPAENITMVKSCFRYLECDDDFRDGGEKIQVFDIQYLLFILKKEVMNVADLNDEKINKFATDAFFKKDFFEFTAGIACQYHEDNDRTKYCTQSMVTRWAYTFTDFMCGDLAITVQPGKHIPAQTKPNYLIISSYASSLDHESSFDSFYSLPGSGVKKESQPEACSLSSSRLSVASSSYKPIDHTSFAANLNEVSEFPSLGMRNSSKHHGIAASAQREWNARNLPTHSRLIRKVSDNDFSVNGADGKLKK
# B2: dmt (protein)
# chain: MVRTRPVPCVPSPDVNTATRRNPGRPKKQSIGADLSTTISKPGRPKKLSIGADLTTIRKPGRPKKLGADLTTIIRKPGRPTKLSNKQSLTALNEPECRIRKCVVKIRRIKVKNGVVSEISRNDAPDVDASTFEPARNSTMYIPSKVQKSTQPQNIKENVAGPETSPCQQRIRSKSPSGPAAEISPKKPPRFFHRDQPLTRTRSSVTRNVFDFLSQSQIEDDSDREDPAADIIQRLVKDGKACVMVRSRKIGKPRAKRTAKKVRPVGNRRKVSTKDNEPEPVKVVPKSIEPRLQKPSRSLSTIFEPEEDYSNDSEHGYVQPIEVPVQVHVEPSTSKQAHEGAYSNLARSVMLNQTQAQNPLPSTDRRRELINMARQLVSTPLNRRAPPVTDVSATTTALSPIAHQSPNAVRTAGGKSPWRVSDDSPLPNTFMFGFNNSQMPSYSSDHVQRRHVYVPDSPVEHAENIPHEESICPPLHEQNHDSNANDSNEENRPPPTISKSMSINDQESEENAENFVHLPNPRRTLQKRTPFKDINILEVVTLPSWKKNVTATVSKEITPTRVAPRPMATSSPAQRSQTRSNLFGFDDDFACEDIPRKSTTPSKGIAPTSMSLNREVTPALANRNQTEVNTFGCNEILPCENIPKEKETNTEERTSSSQNLFGFDEFITESQDSPANFTGLSQNVNLHDKLHRLAELRPRDGELPQVSYTSIRSDCLGESHSKQTDIRYMLCSTMIAPPRPAKRKPAAPTARESMGLFRVDQDEPEQSFADKQPRRTYVKERPQRKRKKRVQILYIESESEDEDEQDSHDKSLDSPEKKRHHVKRPRRDIEHEAKLEQFVTSFNKQCEEVEKFPVIIE
# B3: caly (protein)
# chain: MNAAGGGSGAQAAAVAAGNNSLSHNALLSTASGATTMPMAQLADGWLELESDPGLFTLLLKDFGCHDVQVEEVYDLQKPIESPYGFIFLFRWIEERRARRKIVETTAEIFVKDEEAISSIFFAQQVVPNSCATHALLSVLLNCNENNLQLGDTLSRLKTHTKGMSPENKGLAIGNTPELACAHNSHAMPQARRRLERTGAGVSSCRFTGEAFHFVSFVPINGQLFELDGLKPYPMNHGGWEDSEDWTDKFRRVMAERLGIATGEQDIRFNLMAVVPDRRIAITHKLKMLRTNQAIVSGTLQKLLKADEQGESGNGDSQRPDTPTTLLEPSAFTARDLQSLLKNLDTEIAINEQHLADENDRRHMFKVDASRRTHNYDKFICTFLSMLAHQGVLGELVSQHLLPSKKVSGQGAANRISKQSTTASAGGSTAAGTASTPKTQQQQAAAAKNGKSPSKTPGRRRKGRNKCRKRK
# B4: Sas10 (protein)
# chain: MDSDGDDYVMSGSDQEYDDEEREILEDLRKQRKKPHDPVQEVLGFSDDDDDDDDDDEEEQQDVAELMRDSDIEGAEDDDRDLPNTMDWGSKRSTYYNTDFVDQDYSSYNAQEEEQARAEEEEAKKIQLRLAKRMSEADFQLDNVEAAPAGSSDDNELSHITKVTSDLAGLSERERRQLMHSESPEFIILTQDFQQHLDEVKNLLKPVLNYVRKHDVPMVPALQYAGLCHTVLTTYCSNVAFYLLLKARRIDVKAHPVIRRLVQLKDLIEELKPRYEEYIRPQLEALLERIEDGDAFTVLDVAQRKAKLQILNKYNDGQQASVSSDDDDNDDDDDAESKEKDLQEEAGEEEEEEDARRGITYQMAKNKGLTPHRKKELRNPRVKHRGKYRKALIRRKGAVRTVRKELQRYGGELSGIKAGVTKSVKFRT
# B5: sqd (protein)
# chain: MAENKQVDTEINGEDFTKDVTADGPGSENGDAGAAGSTNGSSDNQSAASGQRDDDRKLFVGGLSWETTEKELRDHFGKYGEIESINVKTDPQTGRSRGFAFIVFTNTEAIDKVSAADEHIINSKKVDPKKAKARHGKIFVGGLTTEISDEEIKTYFGQFGNIVEVEMPFDKQKSQRKGFCFITFDSEQVVTDLLKTPKQKIAGKEVDVKRATPKPENQMMGGMRGGPRGGMRGGRGGYGGRGGYNNQWDGQGSYGGYGGGYGGYGAGGYGDYYAGGYYNGYDYGYDGYGYGGGFEGNGYGGGGGGNMGGGRGGPRGGGGPKGGGGFNGGKQRGGGGRQQRHQPY
# B6: Nelf-E (protein)
# chain: MVYIHFPNNLTEEEQMLQAKYQKLKKKKKALQAHKAPKPEPESSLTLKRPTDARDAREVARKLIKSGAIPAIQKQTKQDQTSFKRPKGQERAKRSTSETTVASYQPFSSTQNDVAQETIISEIIKEEPRRQNLYQHFATERDREERGMPEKVPMDTAQPEKPRAGNTIFVSGNKVTEDFLKKTFNDYGTIVNVSMEIEKSRGFVSFAKPESADRAIAEIHGKNVNGINLQVQLARRQPQIEPINDASSSAVWSSIAASKSQKGSHKDHREMVQYDEDFLL
# Experiments:
# Assay in all cases: MAPPIT interaction score (arbitrary units); higher = stronger binary interaction signal, active = hit call of the paper
# [1] = target: Hsc70-1; conditions: MAPPIT configuration: N-N; pair source set: DPIM
# [2] = target: HP6; conditions: MAPPIT configuration: N-N; pair source set: screen_1
# [3] = target: Hmg-2; conditions: MAPPIT configuration: N-C; pair source set: screen_3
# [4] = target: Hrb27C; conditions: MAPPIT configuration: N-N; pair source set: Lit-BM-16
# [5] = target: Hn; conditions: MAPPIT configuration: N-N; pair source set: Curagen_high_conf
# [6] = target: jbug; conditions: MAPPIT configuration: N-C; pair source set: screen_3
# 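Further: HEK293T cells with Epo stimulation, STAT-responsive firefly luciferase reporter, fold induction versus unstimulated cells divided by the larger fold induction of two negative controls lacking either bait or prey.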
binder,measurement,setting,value
B1,MAPPIT interaction score,[1],2.36
B2,MAPPIT interaction score,[2],4.14 (active)
B3,MAPPIT interaction score,[1],2.29
B4,MAPPIT interaction score,[3],0.087
B5,MAPPIT interaction score,[4],-0.206
B6,MAPPIT interaction score,[5],0.208
same,MAPPIT interaction score,[6],0.0879
